# High-throughput results: PubChem, National Center for Advancing Translational Sciences (NCATS)
# In the library only some 10% were active in any assay of this set; here they are far more common.
# JMJD2A Tudor inh: blocks the human JMJD2A Tudor domain | AlphaScreen JMJD2A-Tudor / H3K4me3 peptide binding | Potency, µM (titrated, usually from 114 µM), for the others: top-dose activity change, negative = inhibition, usual class: inhibitors | AID 504339 | O75164 | hit rate 4.4% among 390,000; also: potency is read from the fitted curve at half-maximal effect; % is scaled to controls: 0 for no effect and ±100 for the full control effect; nearly all actives have a fitted effect of over 50% in size
# G9a block: G9a (human) methyltransferase inhibition; AID 504332; G9a H3K9 monomethylation, AlphaScreen, 2 h; Q96KQ7; Potency, µM (top dose mostly 102 µM), inactives show at the top dose activity, negative = inhibition, hits mostly inhibitors; hit rate 8.8% among 350,000; also: potency is read from the fitted curve at half-maximal effect; % is scaled to controls: 0 for no effect and ±100 for the full control effect; nearly all actives have a fitted effect of over 75% in size
#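 Enzyme 20 nM + cpd, 15 min RT; add b-H3K9 pep 500 nM / SAM 20 uM; 2 h RT; anti-H3K9me1 Ab 0.5 ug/mL + SA donor / anti-rabbit acceptor beads 20 ug/mL each, 10 min; AlphaScreen read.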
# BAZ2B block: inhibitors of human BAZ2B bromodomain | Q9UIF8 | AlphaScreen BAZ2B-H3K14Ac peptide displacement | Potency, µM (highest dose often 114 µM), without a hit: at the highest dose activity change, negative = inhibition, hits mostly inhibitors | hit rate 4.4% among 360,000 | AID 504333; also: potency is read from the fitted curve at half-maximal effect; % is scaled to controls: 0 for no effect and ±100 for the full control effect; nearly all actives have a fitted effect of over 60% in size
# Target sequence (Q9UIF8 whole entry, looked up): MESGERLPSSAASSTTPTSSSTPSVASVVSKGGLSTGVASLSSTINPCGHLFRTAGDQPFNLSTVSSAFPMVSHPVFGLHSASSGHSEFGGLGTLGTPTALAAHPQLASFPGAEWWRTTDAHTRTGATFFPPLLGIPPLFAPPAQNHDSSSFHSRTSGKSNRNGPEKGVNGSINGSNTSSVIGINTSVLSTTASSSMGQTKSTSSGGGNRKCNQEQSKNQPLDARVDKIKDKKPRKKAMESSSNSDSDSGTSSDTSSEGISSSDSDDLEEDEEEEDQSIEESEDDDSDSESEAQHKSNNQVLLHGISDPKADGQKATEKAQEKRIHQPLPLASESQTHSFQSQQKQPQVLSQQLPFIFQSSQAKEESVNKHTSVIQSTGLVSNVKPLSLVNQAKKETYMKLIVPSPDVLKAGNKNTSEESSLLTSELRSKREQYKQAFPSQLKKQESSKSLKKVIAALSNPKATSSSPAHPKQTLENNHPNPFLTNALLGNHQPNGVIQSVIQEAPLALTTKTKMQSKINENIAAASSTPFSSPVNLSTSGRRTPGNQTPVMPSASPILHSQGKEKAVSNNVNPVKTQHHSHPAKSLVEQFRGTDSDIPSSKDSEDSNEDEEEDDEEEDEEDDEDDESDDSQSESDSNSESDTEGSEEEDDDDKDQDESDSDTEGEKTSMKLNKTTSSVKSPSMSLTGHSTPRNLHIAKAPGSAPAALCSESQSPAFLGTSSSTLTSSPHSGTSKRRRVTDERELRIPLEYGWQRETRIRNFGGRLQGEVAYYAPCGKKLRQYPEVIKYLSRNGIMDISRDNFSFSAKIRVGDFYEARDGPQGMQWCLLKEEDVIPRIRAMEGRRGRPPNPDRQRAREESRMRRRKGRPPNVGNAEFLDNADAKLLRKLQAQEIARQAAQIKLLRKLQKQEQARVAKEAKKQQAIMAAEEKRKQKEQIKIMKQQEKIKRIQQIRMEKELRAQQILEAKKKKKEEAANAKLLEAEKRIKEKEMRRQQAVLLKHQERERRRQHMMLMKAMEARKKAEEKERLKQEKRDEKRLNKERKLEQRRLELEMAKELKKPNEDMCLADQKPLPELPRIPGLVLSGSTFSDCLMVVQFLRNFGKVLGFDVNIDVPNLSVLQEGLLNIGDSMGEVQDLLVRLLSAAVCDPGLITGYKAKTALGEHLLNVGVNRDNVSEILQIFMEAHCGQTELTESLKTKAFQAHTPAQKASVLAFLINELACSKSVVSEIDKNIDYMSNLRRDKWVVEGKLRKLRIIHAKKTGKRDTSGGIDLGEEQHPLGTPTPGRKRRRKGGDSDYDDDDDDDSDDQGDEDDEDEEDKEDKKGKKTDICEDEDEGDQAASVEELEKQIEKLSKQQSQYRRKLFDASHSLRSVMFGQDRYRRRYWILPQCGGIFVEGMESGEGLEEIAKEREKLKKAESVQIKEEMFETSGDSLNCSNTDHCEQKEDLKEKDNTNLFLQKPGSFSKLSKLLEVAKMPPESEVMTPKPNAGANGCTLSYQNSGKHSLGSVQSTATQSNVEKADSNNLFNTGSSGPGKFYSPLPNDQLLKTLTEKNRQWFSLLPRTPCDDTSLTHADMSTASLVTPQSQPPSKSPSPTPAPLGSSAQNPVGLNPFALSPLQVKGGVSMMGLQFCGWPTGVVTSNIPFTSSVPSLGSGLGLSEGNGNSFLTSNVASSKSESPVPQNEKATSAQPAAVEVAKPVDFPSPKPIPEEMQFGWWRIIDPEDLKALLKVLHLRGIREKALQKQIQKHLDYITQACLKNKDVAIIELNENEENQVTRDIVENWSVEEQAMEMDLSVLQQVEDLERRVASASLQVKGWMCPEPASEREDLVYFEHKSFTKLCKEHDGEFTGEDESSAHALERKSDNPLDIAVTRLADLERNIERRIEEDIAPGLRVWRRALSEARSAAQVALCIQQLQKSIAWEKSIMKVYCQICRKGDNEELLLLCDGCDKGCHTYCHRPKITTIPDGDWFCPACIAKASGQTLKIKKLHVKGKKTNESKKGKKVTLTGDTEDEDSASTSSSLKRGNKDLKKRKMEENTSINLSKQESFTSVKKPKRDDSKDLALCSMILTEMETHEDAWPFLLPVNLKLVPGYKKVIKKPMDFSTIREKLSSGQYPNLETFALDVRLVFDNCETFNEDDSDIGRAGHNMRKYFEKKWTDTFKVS
#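 Compounds, titrated to a top concentration of 110 uM, were incubated 30 min at room temperature with preformed BAZ2B/acetyl-K14 H3 peptide complex (50 nM each). Proximity signal was measured by AlphaScreen after 20 min with beads.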
# CtBP-E1A inh: inhibitors of CtBP/E1A interaction. AlphaScreen GST-E1A/His-CtBP binding, 1536-well; active compounds read low. activity change, % (no concentration beside the values). hit rate 0.49% among 340,000; in the data active = activity change below about -65%; inconclusive = mostly about -30% to -63%; also: % is scaled to controls: 0 for no effect and ±100 for the full control effect
#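 In 5 uL wells, 23 nL compound meets equimolar GST-E1A and His-CtBP (5X stock 125 nM each) for 2 h, 37 °C. Beads (5X, 50 ug/mL) then 1 h, 37 °C, dark.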
# HP1b binding inh: HP1-beta chromodomain-methylated histone interaction inhibition; P83916; AlphaScreen HP1-beta / biotin-H3K9me3 peptide binding; Potency, µM (series often up to 114 µM), for inactives: at the top dose activity change, negative = inhibition, actives largely listed as inhibitors; hit rate 0.56% among 390,000; AID 540317; also: potency is read from the fitted curve at half-maximal effect; nearly all actives have a fitted effect of over 70% in size
#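 Compound inhibition of the preformed complex between 50 nM HP1-beta and 50 nM biotinylated H3K9me3 peptide was read by AlphaScreen. Buffer was PBS pH 7.4 with 0.01% Tween-20. Incubations ran 30 min at room temperature, with 10 ug/mL donor/acceptor beads.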
# Six1-Eya2 inh: Six1/Eya2 interaction inhibition; Q15475+O00167; AlphaScreen GST-Six1/His-Eya2 binding, biochemical; active compounds read low; activity change, % (no concentration beside the values); hit rate 0.56% among 360,000; AID 651725; in the data active = activity change below about -65%; inconclusive = mostly about -30% to -63%; also: % is scaled to controls: 0 for no effect and ±100 for the full control effect
#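 Homogeneous AlphaScreen proximity assay pairing GST-Six1 with His-tagged Eya2 (added as 5X mix: 250 nM and 500 nM) in 50 mM Tris pH 8.0, 300 mM NaCl, 1 mM TCEP. Glutathione donor and nickel acceptor beads; 1 h, 37 °C, dark.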
# Active calls of the source: *; ? = inconclusive; . = no result shown; ! = not confirmed by another sample; [ ] = another dose, or the depositor's remark. Unless noted, calls follow the shape of the dose curve; as a rule, active = well fitted inhibition curve with a large enough effect; inconclusive = small, poorly fitted or top-dose-only effect; inactive = no such curve, though single readings can be large or run the other way.
SMILES,JMJD2A Tudor inh,G9a block,BAZ2B block,CtBP-E1A inh,HP1b binding inh,Six1-Eya2 inh
COc1ccc(NC(=O)C2C3C=CC4(CN(Cc5cccnc5)C(=O)C24)O3)c(OC)c1 (centres undefined),-3%,-7%,50µM*,32,66%,22
COc1cccc(/C=C2\SC(=S)N(N3C(=O)CCCC3=O)C2=O)c1,-85%,22µM*,25µM*,0,?,-1
CCOc1cc(CNn2cnnc2)cc(Cl)c1OCC(=O)NC(C)(C)C,-4%,17%,-32%,5,34%,4
COCCN(C(=O)CSc1nc2ccc(Cl)cc2[nH]1)c1c(N)n(Cc2ccccc2)c(=O)[nH]c1=O,-4%,3%,1%,-3,33%,-3
COCCn1c(SCC(=O)N2CCCC2=O)nnc1-c1ccncc1,.,.,.,0,.,4
CC(=O)Nc1ccccc1C(F)(F)F,15%,0%,0%,9,47%,0
O=c1c2oc3ccccc3c2n(Cc2cccc(F)c2)c(=O)n1Cc1ccc2c(c1)OCO2,-7%,-6%[59 µM],-13%,.,23%,.
Cc1oc2c(cc(NS(=O)(=O)c3ccc(Br)cc3)c3ccccc32)c1C(=O)OCc1ccccc1,-27%,-11%[59 µM],-5%,.,-10%,.
O=C(CC(Sc1ccc(Br)cc1)C(=O)O)c1ccc(Br)cc1 (centres undefined),.,25µM*,1%,.,.,.
Cc1cc(NS(=O)(=O)c2ccc(NC(=O)COc3ccc(Br)cc3)cc2)nc(C)n1,20µM*,.,-22%,?,2%,-2
CC(=O)/C(N=Nc1ccc(C(=O)O)cc1[N+](=O)[O-])=C(\C)O,-17%,?,56µM*,.,21%,-6
CC(=O)c1sc(NC(=O)COc2ccc([N+](=O)[O-])cc2)nc1C,-20%,.,-3%,0,32%,65
COc1ccc(CNS(=O)(=O)c2ccc3c(c2)C(C)(C)C(=O)N3C)cc1OC,8%,-1%[59 µM],5%,.,17%,.
COc1cccc(C(=O)n2nc(-c3cccnc3)nc2NCc2ccc(F)cc2)c1,-14%,-2%[59 µM],2%,.,39%,.
CCOC(=O)NC(NC(=S)Nc1ccc(OCC)cc1)C(Cl)(Cl)Cl (centres undefined),-6%,25%[59 µM],1%,7,-8%,2
COC(=O)[C@@H]1[C@H]2C[C@H]3c4[nH]c5ccccc5c4CCN3C[C@@H]2CC[C@@H]1O,?,21µM*!,4%,-1,32%,-18
O=[N+]([O-])c1cc(CN2CCOCC2)c2cccnc2c1O,7.9µM*,?,3.2µM*,-4,24%,-88*
COc1cc(C2CC(=O)N3CN(Cc4ccco4)CSC3=C2C#N)ccc1OCc1ccccc1 (centres undefined),22µM*,1.3µM*,45µM*,-6,?,4
CC(C)(C)NC(=O)[C@@H]1CN(Cc2cccnc2)CCN1C[C@@H](O)C[C@@H](Cc1ccccc1)C(=O)N[C@H]1c2ccccc2C[C@H]1O,89µM*,.,.,7,8%,7
COc1ccc(CNC(=O)CCc2ccc(S(=O)(=O)N3CCCCCC3)cc2)cc1,-3%,5%[2.33 µM],1%,3,30%,0
CCN(CC)C(=O)c1sc(N)c(C(=O)OC(C)C)c1C,-23%,11µM*,6%,-11,-12%,-6
Cc1cc(OC(=O)c2ccc3ccccc3c2)c([N+](=O)[O-])c(=O)[nH]1,-29%,45µM*,-22%,3,30%,9
Cc1ccc(CNC(=O)CN2N=C(c3ccccc3)CCC2=O)cc1,-8%,5%[59 µM],1%,.,22%,.
Cn1cc([N+](=O)[O-])c(C(=O)NC2CCCCCCC2)n1,.,19%[59 µM],-34%,.,.,.
Cc1ccc(N2CCN(C(=O)C(=O)c3ccc(F)c(F)c3)CC2)cc1,.,.,.,-1,.,-5
SMILES,JMJD2A Tudor inh,G9a block,BAZ2B block,CtBP-E1A inh,HP1b binding inh,Six1-Eya2 inh
Cc1ccccc1NC(=S)C1=C(O)c2sccc2N(C)S1(=O)=O,?,22µM*,?,5,2%,-1
COC(=O)c1ccc(COc2ccccc2/C=C/C(=O)c2ccc(OCC(=O)O)cc2)cc1,-23%,50µM*,?,?,-3%,?
Cc1ccccc1NC(=O)CN1CCCC1,.,.,.,-2,.,1
O=C(NC(=S)Nc1ccccn1)c1ccco1,?,-7%,2%,-26,22%,-29
CCc1ccc(N2CC(C(=O)Nc3nc4ccc(S(C)(=O)=O)cc4s3)CC2=O)cc1 (centres undefined),-21%,40µM*,-2%,2,-33%,9
CC(C)C[C@@H](CNCC(=O)[C@H](C)NC(=O)c1[nH]cnc1C(=O)N[C@@H](C)CN)NC(=O)c1nc[nH]c1C(=O)N[C@@H](Cc1ccccc1)C(=O)O,79µM*,.,.,-5,14%,-5
Cc1nc(Oc2ccc(F)cc2Cl)c2oc3ccccc3c2n1,19%,27%[59 µM],53%,.,53%,.
O=C1C2C3C=CC(CO)(O3)C2C(=O)N1c1ccc(-c2ccccc2)cc1 (centres undefined),.,1µM*,-27%,.,.,.
CN(CC(=O)Nc1ccc(OC(F)(F)F)cc1)C1CCCCC1,-8%[11.4 µM],?,?,9,-3%,8
COc1ccc(CN2CCNC(=O)C2CC(=O)N(C)CCC2CCOCC2)cc1OC (centres undefined),-23%,71µM*,-16%,0,17%,7
COc1cc(C2c3sc(=O)[nH]c3SC3C4CCC(C4)C23)ccc1O (centres undefined),?,13µM*,?,-7,?,-4
Cc1nc(N2CCCCC2)c2ccsc2n1,0.79µM*,20µM*,5µM*,4,?,5
CCOC(=O)c1ccc(N2CSC3=C(C#N)C(c4ccc(OC)cc4OC)CC(=O)N3C2)cc1 (centres undefined),-30%,13µM*,50µM*,-9,34%,1
Cc1ccc(C(=O)C2=C(O)C(=O)N(Cc3ccco3)C2c2cccc(Cl)c2)o1 (centres undefined),25µM*,40µM*,?,0,1%,8
Cc1ccc(CNC(=O)COc2ccc(C)nc2[N+](=O)[O-])cc1,-6%,-7%[59 µM],8%,-7,32%,0
Cc1ccnc(NC(=O)c2ccc([N+](=O)[O-])o2)c1,-22%,-4%[12.7 µM],56µM*,-2,0%,0
CN1CCCC(CC2Oc3ccccc3Sc3ccccc32)C1 (centres undefined),8.9µM*,?,50µM*,2,?,-4
N/C(=N\OC(=O)COc1ccc(Br)cc1Cl)c1ccccn1,79µM*,?,7%,1,20%,0
